TRPV1 agonist = HTS Assay for Compounds that Act as Agonists of the Vanilloid Receptor 1; Transient receptor potential cation channel subfamily V member 1 (Homo sapiens), Q8NER1; TRPV1-expressing cells, Fluo-8 calcium influx, agonist mode; activation, % at 8.33 µM; 320,000 compounds, 0.19% hits; AID 540275, 2011; in the data active = activation above about 80%; inconclusive = between about 30% and that limit; note: 0% is about no effect
Target sequence (Q8NER1 whole entry, looked up): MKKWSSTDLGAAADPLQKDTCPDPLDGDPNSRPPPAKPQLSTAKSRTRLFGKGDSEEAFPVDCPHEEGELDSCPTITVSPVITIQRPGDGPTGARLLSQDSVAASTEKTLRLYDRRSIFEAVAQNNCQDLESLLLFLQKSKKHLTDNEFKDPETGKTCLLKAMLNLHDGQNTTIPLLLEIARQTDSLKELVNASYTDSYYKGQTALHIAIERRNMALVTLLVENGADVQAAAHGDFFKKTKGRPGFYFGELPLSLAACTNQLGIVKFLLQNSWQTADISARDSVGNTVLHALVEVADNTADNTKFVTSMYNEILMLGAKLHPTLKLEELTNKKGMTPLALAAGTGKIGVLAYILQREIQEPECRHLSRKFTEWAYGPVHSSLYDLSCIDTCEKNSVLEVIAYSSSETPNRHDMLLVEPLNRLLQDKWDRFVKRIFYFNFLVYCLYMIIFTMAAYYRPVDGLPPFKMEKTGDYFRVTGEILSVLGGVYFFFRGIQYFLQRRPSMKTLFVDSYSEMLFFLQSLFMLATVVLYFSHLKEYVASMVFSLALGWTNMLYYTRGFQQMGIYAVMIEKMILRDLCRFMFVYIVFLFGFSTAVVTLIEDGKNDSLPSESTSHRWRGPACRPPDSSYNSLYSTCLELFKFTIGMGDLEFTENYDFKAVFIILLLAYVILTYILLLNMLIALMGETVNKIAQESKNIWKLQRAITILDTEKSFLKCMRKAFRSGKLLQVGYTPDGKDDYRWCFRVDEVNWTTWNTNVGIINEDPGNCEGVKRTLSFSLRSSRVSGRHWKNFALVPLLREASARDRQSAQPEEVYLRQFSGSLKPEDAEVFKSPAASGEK
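Cells expressing TRPV1 were dye-loaded with Fluo-8 and read kinetically: 10 s baseline, 3 min after compound (agonist portion), then 2 min after EC20 capsaicin (allosteric enhancer portion). Calcium-bound dye fluorescence at 480/520 nm.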
TRPV1 potentiator = HTS Assay for Compounds that Act as Potentiators of the Vanilloid Receptor 1; 320,000 compounds, 0.02% hits; AID 540277, 2011; Transient receptor potential cation channel subfamily V member 1 (Homo sapiens), Q8NER1; TRPV1-expressing cells, Fluo-8 calcium influx, capsaicin EC20 potentiation; potentiation, % at 8.33 µM; in the data active = potentiation above about 80%; inconclusive = between about 30% and that limit; note: 0% is about no effect
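Cells expressing TRPV1 were dye-loaded with Fluo-8 and read kinetically: 10 s baseline, 3 min after compound (agonist portion), then 2 min after EC20 capsaicin (allosteric enhancer portion). Calcium-bound dye fluorescence at 480/520 nm.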
KCNH2 WT inh = qHTS for Inhibitors of KCHN2 3.1: Wildtype qHTS; U2OS, BacMam KCNH2, thallium flux FluxOr; active compounds read low; AID 720551, 2013; activity change, % at 1.84 µM; 340,000 compounds, 0.37% hits;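 active = maximum activity change below -70%; inconclusive = maximum activity change between -70% and -50%; inactive = maximum activity change above -50%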; note: % is set by controls: 0 for no effect and ±100 for the full control effect
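U2OS cells transduced with wild-type KCNH2 virus are loaded with FluxOr dye for 45 min, and thallium flux is measured in kinetic reads before and after stimulation buffer. Rate constants are normalized to DMSO controls.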
p53 reactivator = qHTS assay for re-activators of p53 using a Luc reporter; H1299 p53-A138V BP100-luciferase reporter, luminescence, 24 h; Potency, µM (top dose mostly 92.2 µM), without a hit: at the highest dose activity change, positive = activation, usual class: activators; 320,000 compounds, 0.063% hits; active = well fitted activation curve with a large enough effect; inconclusive = small, poorly fitted or top-dose-only effect; inactive = no such curve, though single readings can be large or run the other way; note: potency is the fitted concentration of half-maximal effect; % of control where 0% means no effect; nearly all actives have a fitted effect of over 45% in size
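H1299 (p53-null), stable ts p53-A138V + BP100-Luc; 1000 cells/well, Opti-MEM/10% FBS; cpd 4 pt, 1:5; 24 h, 37 deg C, 5% CO2; detection reagent 10 min RT; luminescence.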
KCNH2 3.1 block = qHTS for Inhibitors of KCHN2 3.1: Mutant qHTS; 340,000 compounds, 0.95% hits; U2OS KCNH2 3.1, thallium flux FluxOr; active compounds read low; activity change, % (tested at about 1.8 µM); Potassium voltage-gated channel subfamily H member 2, brain isoform KCNH2 3.1 (human);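 active = maximum activity change below -70%; inconclusive = maximum activity change from -70% to -50%; inactive = maximum activity change above -50%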;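 note: thallium influx rate constant from kinetic fluorescence after stimulation buffer; % is set by controls: 0 for no effect and ±100 for the full control effect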
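Virally transduced U2OS (3.1 isoform, 4 h infection in dark at RT) → overnight 37 C → FluxOr + Red40 in HBSS/HEPES, 45 min → stimulation buffer, 2 min kinetic read → rate constant vs DMSO controls.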
ClpP mod = qHTS Assay for Activators of ClpP; purified B. subtilis ClpP, FRET peptide cleavage, 20 min; Potency, µM (titrated, usually from 57.5 µM), for the others: at the highest dose activity change, negative = active; 340,000 compounds, 1.9% hits; active = well fitted falling curve with a large enough effect; inconclusive = small, poorly fitted or top-dose-only effect; inactive = no such curve, though single readings can be large or run the other way; note: potency is the fitted concentration of half-maximal effect; the source files actives as falling curves though it sought activators and does not explain the sign; nearly all actives have a fitted effect of over 65% in size
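Purified B. subtilis ClpP, 10 microg/mL final in Tris/HCl pH8 with KCl, BSA, glycerol and Tween-20, cleaved an Abz/nitrotyrosine-quenched decapeptide. Fluorescence (ex 320, em 430) was read at 0 and 20 min at room temperature. Delta was normalized to 5.8 microM ADEP and DMSO/no-enzyme controls.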
* hit, by the source's call; ? = inconclusive; nt = not tested or not shown; ! = a repeat was not active. In the library only some 2.6% were active in any assay of this set; here they are far more common.

SMILES	TRPV1 agonist	TRPV1 potentiator	KCNH2 WT inh	p53 reactivator	KCNH2 3.1 block	ClpP mod
COc1ccc(OC(C)C(=O)Nc2ccccc2F)cc1 (stereo not drawn)	25.3	-24.2	-2.3	1.7%	8.5	nt
O=S(=O)(NCc1ccccc1)c1cccs1	-3.6	15.0	11.5	-1.4%	5.0	14.1µM*
O=c1cc(N2CCCCC2)c(-c2ccccc2)nn1Cc1ccc(Cl)cc1	?	-2.5	-7.6	-4.6%	-94.5*	-3.4%
CCOC(=O)[C@H]1[C@H]2COc3ccc(C)cc3[C@@H]2N2C(=O)c3ccccc3NC(=O)[C@@]12C	89.7*	6.9	3.2	-5.7%	2.0	-2.2%
COc1cccc(-c2ccc(-c3noc(-c4ccccc4F)n3)c(OC)n2)c1	nt	nt	-11.9	2.7%	11.5	14.1µM*
Cn1/c(=N\NC(=O)C2CCCCC2)sc2ccccc21	-6.6	-18.4	-24.3	0.8%	-1.8	14.1µM*
COc1cc(/C=C/C(=O)c2c(O)ccc3c(C)cc(=O)oc23)ccc1O	-2.5	16.2	-2.9	nt	-6.9	28.2µM*!
Cc1cc(C)nc(NC(=O)/C=C/c2cccs2)c1	10.4	-16.4	6.0	?	-8.7	-0.2%
CCOC(=O)c1ccc2nc(C)c3c(c2c1)OC(C)C3 (stereo not drawn)	?	-16.3	6.4	-13.0%	7.5	31.6µM*
Oc1cccc(/C=N/Nc2cc(N3CCOCC3)nc(N3CCOCC3)n2)c1	93.1*	-28.8	-3.5	-5.6%	-0.2	-3.2%
CCc1nn(CC(=O)N2CCC(C)CC2)c(=O)c2cc3occc3n12	nt	nt	nt	nt	nt	-0.6%
O=C(N/N=C/c1ccccc1)C(=O)N/N=C/c1ccccc1	-1.0	3.0	1.6	3.9%	-4.3	nt
C[C@@H]1[C@H](c2ccccc2)OCCS(=O)(=O)N1Cc1ccc(F)cc1	nt	nt	nt	nt	nt	0.4%
O=C(CCC(=O)N1CC2CCCN2c2ccccc21)NCc1ccc(Cl)cc1 (stereo not drawn)	nt	nt	nt	nt	nt	-1.3%
O=C(/C=C/c1ccc(OC(F)F)cc1)Nc1cccc(S(=O)(=O)N2CCOCC2)c1	8.9	-2.8	-38.6	7.8%	-72.3*	-5.9%
O=C(NC12CC3CC(CC(C3)C1)C2)c1ccccc1	22.8	-15.4	-9.1	9.4%	0.4	nt
CCOc1ccc2c(c1)C(c1ccc(C)cc1)=NNC(c1ccc(OC)cc1)=N2	1.3	-2.5	-39.9	9.9%	-93.7*	-1.2%
CC(=O)c1cccc(OC(=O)c2ccccc2)c1	nt	nt	1.6	nt	20.2	14.1µM*
O=C(NCc1ccco1)c1ccc2c(c1)C(=O)N(Cc1ccccc1)C2=O	20.1	-16.5	-11.1	2.8%	1.0	28.2µM*
CCOC(=O)c1ccccc1NC(=O)c1cnc(N2CCOCC2)c2ccccc12	nt	nt	nt	nt	nt	31.6µM*
Cc1ccccc1C(=O)Nc1ccc(OCc2cc(=O)n3cccc(C)c3n2)cc1	nt	nt	nt	nt	nt	-24.4%
O=S1(=O)CCOC[C@H](c2ccccc2)N1Cc1ccc(F)cc1	nt	nt	nt	nt	nt	1.2%
COc1ccc(/C=C2\Sc3ccc(C(=O)NC4CC4)cc3N(C)C2=O)cc1OC	4.2	10.7	0.2	-19.1%	-2.8	-0.7%
COc1ccc(C)cc1NC(=O)CSc1ncc2c(n1)-c1ccc(Cl)cc1N(Cc1ccccc1)S2(=O)=O	nt	nt	nt	nt	nt	-3.3%
COc1ccc2nc(SCC(=O)O)nc(C)c2c1	2.9	29.7	-0.2	0.5%	-3.0	28.2µM*
SMILES	TRPV1 agonist	TRPV1 potentiator	KCNH2 WT inh	p53 reactivator	KCNH2 3.1 block	ClpP mod
CCC(=O)Nc1cccc(C(=O)/C=C/c2cccs2)c1	9.2	-3.7	-2.0	12.7%	-4.5	-1.8%
COCCn1cc(C(=O)NCCCN2CCC(C)CC2)c2c3ccccc3n(C)c2c1=O	-1.2	7.9	3.6	-5.8%	-1.8	31.6µM*
O=C(CCn1c2c(c3ccccc31)CCCC2)NNC(=O)c1ccccc1C(=O)O	26.3	-5.2	1.0	-3.1%	-11.7	-2.1%
Cc1cccc(CCN=c2c([N+](=O)[O-])nn(-c3ccccc3)n2O)c1	1.5	-4.8	6.0	?	13.4	-5.2%
Cc1ccc2c(C(=O)CNC3=NCCS3)c(C)[nH]c2c1	nt	nt	nt	nt	nt	-6.2%
COc1ccc(/C=N/NC(=O)c2ccncc2)cc1CN1CCOCC1	0.1	-24.1	18.7	-1.7%	2.5	nt
O=C(CN(CCc1ccccc1)C(=O)CNS(=O)(=O)c1ccccc1)NCc1ccco1	-1.8	9.4	-6.8	1.5%	6.6	0.3%
COc1ccc(C2c3[nH]c4ccccc4c3C[C@H]3C(=O)N(C4CCN(Cc5ccccc5)CC4)CC(=O)N23)cc1OC (stereo partly drawn)	-1.4	-4.3	-17.8	11.9%	?	-0.1%
Cc1ccccc1CN1[C@H](C)[C@H](c2ccccc2)OCCS1(=O)=O	nt	nt	nt	nt	nt	0.5%
Cc1ccc(Cl)c(OCCCN(C)Cc2ccccc2)c1	28.4	-7.3	-70.0*	1.8%	-10.3	nt
O=C(Cc1ccc(Cl)cc1)NC1CCCCCC1	?	2.3	10.5	17.0%	4.6	-4.3%
CN1CCN(CCCNC(=O)Nc2cccc3ccccc23)CC1	-0.1	7.7	3.2	16.9%	1.2	15.8µM*
CCCCn1c(N)c(N(CCC(C)C)C(=O)C2CC(=O)N(c3ccc4c(c3)OCCO4)C2)c(=O)[nH]c1=O (stereo not drawn)	1.0	10.9	-1.8	6.0%	-4.0	nt
COc1cc2c(cc1OC)C(c1cc(-c3cc(Cl)ccc3Cl)oc1C)=NCC2	nt	nt	nt	nt	nt	-10.4%
COc1ccc2c(CN3CCN(Cc4ccccc4)CC3)cc(=O)oc2c1	nt	nt	-78.8*	nt	-107.7*	-17.9%
CC1=CC(=C(c2ccc(N)cc2)c2ccc(N)cc2)C=CC1=N	nt	nt	nt	nt	nt	-3.0%
COc1ccc(C(c2nnnn2C(C)(C)C)N2CCN(c3nc4ccccc4s3)CC2)cc1 (stereo not drawn)	3.2	3.8	-11.5	?	-6.1	25.1µM*
C/C(=N\NC(=O)c1csc(C)c1C)c1ccco1	3.9	-3.4	2.9	7.94µM*	15.7	-0.5%
COc1ccc2c(-c3ccccc3)cc(N3CCOCC3)nc2c1	-0.6	8.9	-0.9	-17.2%	-17.2	31.6µM*
